Common to all, as to experiment: DAPPL (digital affinity profiling via proximity ligation, sequencing); 10 mM Tris-HCl pH 7.5, 50 mM NaCl, 1 mM DTT, 4% glycerol, room temperature, 30 min; GST-TFs on glutathione beads, 16-mer random dsDNA library, 0.1% formaldehyde crosslink after washing; high values mean tight binding
In assay [1] the target is T1, FEV (Homo sapiens, UniProt Q99581 1-238).
T1 sequence: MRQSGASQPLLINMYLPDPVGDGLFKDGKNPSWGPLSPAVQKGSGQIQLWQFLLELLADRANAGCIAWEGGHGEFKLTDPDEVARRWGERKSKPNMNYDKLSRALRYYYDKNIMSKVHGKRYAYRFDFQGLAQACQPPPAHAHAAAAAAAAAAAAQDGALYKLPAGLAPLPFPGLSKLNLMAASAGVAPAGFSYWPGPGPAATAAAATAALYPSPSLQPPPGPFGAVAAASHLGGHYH
As to conditions: protein: recombinant; tags: N-terminal GST; dsDNA, one strand shown. The method, boiled down:
(§1)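 After expression in yeast as GST fusions, human transcription factors were bound to glutathione beads, DNA-barcoded and mixed with a tag-only sample. The pools were incubated with 200 nmole of a 16-mer random double-stranded DNA library in Tris/NaCl/DTT/glycerol buffer (30 min, room temperature), washed and crosslinked with 0.1% formaldehyde. Proximity ligation with BsaI/T4 ligase ran for 1 h at 37 °C, before PCR amplification and sequencing on an Illumina NextSeq500. Binding signal is a hexamer's read frequency for a factor divided by its frequency for the tag-only sample.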

For assay [2], the target named is ETV5 (Homo sapiens, UniProt P41161 1-510). The following applies: protein: recombinant; tags: N-terminal GST; dsDNA, one strand shown. In short, it runs like this:
as §1

For assay [3], the target named is HSF1 (Homo sapiens, UniProt Q00613 1-529). The following applies: protein: recombinant; tags: N-terminal GST; chain copies: 3; dsDNA, one strand shown. In short, it runs like this:
as §1

Assay [4] addresses T2, SPIC (Homo sapiens, UniProt Q8N5J4 1-248).
T2 sequence: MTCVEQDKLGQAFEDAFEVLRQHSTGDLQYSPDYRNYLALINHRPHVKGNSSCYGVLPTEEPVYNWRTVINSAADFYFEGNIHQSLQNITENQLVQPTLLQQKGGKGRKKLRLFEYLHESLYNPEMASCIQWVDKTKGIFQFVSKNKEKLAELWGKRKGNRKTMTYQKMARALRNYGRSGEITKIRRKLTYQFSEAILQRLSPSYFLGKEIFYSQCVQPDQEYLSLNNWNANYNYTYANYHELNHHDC
The following applies: protein: recombinant; tags: N-terminal GST; dsDNA, one strand shown. In short, it runs like this: as §1

Assay [5] has as its target ELF4 (Homo sapiens, UniProt Q99607 1-663). As to conditions: protein: recombinant; tags: N-terminal GST; dsDNA, one strand shown. In short, it runs like this: as §1
The target of assay [6] is T3, ELK4 (Homo sapiens, UniProt P28324-2 1-405).
T3 sequence: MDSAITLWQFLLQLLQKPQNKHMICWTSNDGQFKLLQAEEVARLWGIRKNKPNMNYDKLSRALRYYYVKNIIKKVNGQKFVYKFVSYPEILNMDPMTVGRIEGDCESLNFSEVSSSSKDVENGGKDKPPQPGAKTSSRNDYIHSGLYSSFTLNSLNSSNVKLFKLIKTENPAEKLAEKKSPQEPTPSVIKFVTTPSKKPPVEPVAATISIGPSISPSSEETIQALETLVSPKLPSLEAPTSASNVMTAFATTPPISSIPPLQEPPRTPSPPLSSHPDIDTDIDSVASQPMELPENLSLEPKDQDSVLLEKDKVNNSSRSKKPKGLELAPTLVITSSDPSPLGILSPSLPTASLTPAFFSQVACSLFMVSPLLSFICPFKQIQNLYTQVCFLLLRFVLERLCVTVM
As to conditions: protein: recombinant; tags: N-terminal GST; dsDNA, one strand shown. In short, it runs like this: as §1

Assay [7] has as its target T4, ETV2 (Homo sapiens, UniProt O00321 1-342).
T4 sequence: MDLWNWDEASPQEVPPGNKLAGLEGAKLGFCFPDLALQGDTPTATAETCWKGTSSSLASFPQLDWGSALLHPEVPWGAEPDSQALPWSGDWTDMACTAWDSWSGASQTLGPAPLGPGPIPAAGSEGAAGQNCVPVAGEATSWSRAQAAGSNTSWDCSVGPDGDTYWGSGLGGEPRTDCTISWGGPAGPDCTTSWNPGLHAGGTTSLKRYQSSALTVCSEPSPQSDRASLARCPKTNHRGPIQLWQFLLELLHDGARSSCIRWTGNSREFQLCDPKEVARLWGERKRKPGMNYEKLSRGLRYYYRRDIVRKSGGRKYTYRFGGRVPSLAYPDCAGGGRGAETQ
The following applies: protein: recombinant; tags: N-terminal GST; dsDNA, one strand shown. The method, boiled down: as §1

In assay [8] the target is T5, ELF3 (Homo sapiens, UniProt P78545 1-371).
T5 sequence: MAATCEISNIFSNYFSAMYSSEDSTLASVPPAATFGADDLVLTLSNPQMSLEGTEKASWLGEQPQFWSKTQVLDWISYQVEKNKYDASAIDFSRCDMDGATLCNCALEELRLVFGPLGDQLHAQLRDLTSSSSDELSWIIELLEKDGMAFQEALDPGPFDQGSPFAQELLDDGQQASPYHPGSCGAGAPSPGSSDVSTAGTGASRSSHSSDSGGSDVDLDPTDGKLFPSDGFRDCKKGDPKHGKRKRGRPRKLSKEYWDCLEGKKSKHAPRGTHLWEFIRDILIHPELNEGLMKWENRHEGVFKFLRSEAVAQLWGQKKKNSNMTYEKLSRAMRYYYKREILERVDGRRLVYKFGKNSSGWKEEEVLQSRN
The following applies: protein: recombinant; tags: N-terminal GST; dsDNA, one strand shown. In short, it runs like this: as §1

Assay [9] addresses CRX (Homo sapiens, UniProt O43186 1-299). As to conditions: protein: recombinant; tags: N-terminal GST; dsDNA, one strand shown. The method, boiled down:
as §1

Assay [10] addresses ETV1 (Homo sapiens, UniProt P50549 1-477). The following applies: protein: recombinant; tags: N-terminal GST; dsDNA, one strand shown. In short, it runs like this:
as §1

Assay [11] addresses T6, ERF (Homo sapiens, UniProt P50548 1-548).
T6 sequence: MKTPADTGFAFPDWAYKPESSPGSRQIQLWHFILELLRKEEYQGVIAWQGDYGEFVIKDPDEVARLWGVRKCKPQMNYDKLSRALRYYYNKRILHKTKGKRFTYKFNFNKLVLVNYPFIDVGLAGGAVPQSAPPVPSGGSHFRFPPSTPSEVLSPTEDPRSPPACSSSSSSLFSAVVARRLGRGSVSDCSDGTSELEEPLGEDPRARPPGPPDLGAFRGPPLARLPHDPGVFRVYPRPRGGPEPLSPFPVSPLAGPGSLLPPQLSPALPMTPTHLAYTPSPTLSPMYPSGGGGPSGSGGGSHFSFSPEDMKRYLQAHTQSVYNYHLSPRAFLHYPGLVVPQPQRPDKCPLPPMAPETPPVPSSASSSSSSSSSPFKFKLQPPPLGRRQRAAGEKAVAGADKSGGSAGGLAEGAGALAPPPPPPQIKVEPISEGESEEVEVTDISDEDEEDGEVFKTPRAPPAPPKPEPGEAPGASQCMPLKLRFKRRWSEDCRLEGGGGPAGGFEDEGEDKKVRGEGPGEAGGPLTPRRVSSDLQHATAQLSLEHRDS
As to conditions: protein: recombinant; tags: N-terminal GST; dsDNA, one strand shown. In short, it runs like this: as §1

For assay [12], the target named is T7, ETV3L (Homo sapiens, UniProt Q6ZN32 1-361).
T7 sequence: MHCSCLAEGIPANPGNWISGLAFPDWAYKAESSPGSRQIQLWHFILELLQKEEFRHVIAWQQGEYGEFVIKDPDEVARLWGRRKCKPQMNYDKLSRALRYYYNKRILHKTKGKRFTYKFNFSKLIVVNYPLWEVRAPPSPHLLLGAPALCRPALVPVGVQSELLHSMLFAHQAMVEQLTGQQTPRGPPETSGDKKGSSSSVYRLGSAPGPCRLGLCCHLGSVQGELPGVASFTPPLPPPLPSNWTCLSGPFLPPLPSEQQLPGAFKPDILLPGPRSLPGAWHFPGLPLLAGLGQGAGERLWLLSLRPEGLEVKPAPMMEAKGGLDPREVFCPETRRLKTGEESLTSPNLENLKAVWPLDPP
The following applies: protein: recombinant; tags: N-terminal GST; dsDNA, one strand shown. The method, boiled down:
as §1

Assay [13] has as its target T8, ETS2 (Homo sapiens, UniProt P15036 1-469).
T8 sequence: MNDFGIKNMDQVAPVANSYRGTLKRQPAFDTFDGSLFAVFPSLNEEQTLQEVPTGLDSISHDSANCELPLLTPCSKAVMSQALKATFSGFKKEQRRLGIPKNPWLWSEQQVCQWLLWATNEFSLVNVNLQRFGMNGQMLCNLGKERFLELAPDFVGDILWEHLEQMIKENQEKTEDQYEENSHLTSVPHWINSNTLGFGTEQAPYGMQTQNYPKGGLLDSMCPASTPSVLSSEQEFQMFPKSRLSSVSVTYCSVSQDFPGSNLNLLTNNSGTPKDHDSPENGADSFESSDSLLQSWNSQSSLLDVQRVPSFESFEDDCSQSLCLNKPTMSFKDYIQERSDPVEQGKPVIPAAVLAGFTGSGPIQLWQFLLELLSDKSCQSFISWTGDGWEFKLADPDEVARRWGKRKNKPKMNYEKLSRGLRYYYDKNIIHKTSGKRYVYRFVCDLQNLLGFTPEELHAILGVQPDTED
The following applies: protein: recombinant; tags: N-terminal GST; dsDNA, one strand shown. In short, it runs like this: as §1

Assay [14] concerns the target T9, SPDEF (Homo sapiens, UniProt O95238 1-335).
T9 sequence: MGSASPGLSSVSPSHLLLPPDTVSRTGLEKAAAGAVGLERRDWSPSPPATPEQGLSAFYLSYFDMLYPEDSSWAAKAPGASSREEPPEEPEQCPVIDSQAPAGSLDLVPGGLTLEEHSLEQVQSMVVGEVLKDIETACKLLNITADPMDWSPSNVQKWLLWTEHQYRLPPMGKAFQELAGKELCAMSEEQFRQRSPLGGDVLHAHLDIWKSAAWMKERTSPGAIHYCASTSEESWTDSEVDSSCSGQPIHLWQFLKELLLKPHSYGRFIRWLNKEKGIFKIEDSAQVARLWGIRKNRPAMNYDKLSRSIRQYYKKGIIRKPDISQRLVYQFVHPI
The following applies: protein: recombinant; tags: N-terminal GST; dsDNA, one strand shown. The method, boiled down: as §1

Assay [15] has as its target T10, ETV7 (Homo sapiens, UniProt Q9Y603 1-341).
T10 sequence: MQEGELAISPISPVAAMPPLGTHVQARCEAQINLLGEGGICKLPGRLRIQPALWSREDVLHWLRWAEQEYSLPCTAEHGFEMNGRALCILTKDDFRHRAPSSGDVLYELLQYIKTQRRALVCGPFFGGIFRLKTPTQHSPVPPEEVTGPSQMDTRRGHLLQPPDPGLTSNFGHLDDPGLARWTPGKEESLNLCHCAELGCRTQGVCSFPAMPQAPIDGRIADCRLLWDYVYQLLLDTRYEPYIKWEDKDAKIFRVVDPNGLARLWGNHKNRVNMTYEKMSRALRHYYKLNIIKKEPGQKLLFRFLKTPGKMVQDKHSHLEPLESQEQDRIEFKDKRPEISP
The following applies: protein: recombinant; tags: N-terminal GST; dsDNA, one strand shown. The method, boiled down: as §1

In assay [16] the target is T11, ELF5 (Homo sapiens, UniProt Q9UKW6-2 1-255).
T11 sequence: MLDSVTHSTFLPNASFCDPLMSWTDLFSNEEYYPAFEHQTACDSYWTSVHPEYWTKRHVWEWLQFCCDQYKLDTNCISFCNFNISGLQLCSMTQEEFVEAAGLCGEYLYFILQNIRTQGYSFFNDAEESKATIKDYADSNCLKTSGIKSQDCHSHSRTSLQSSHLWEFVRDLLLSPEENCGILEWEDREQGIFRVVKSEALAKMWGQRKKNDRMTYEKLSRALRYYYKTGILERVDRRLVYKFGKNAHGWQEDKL
The following applies: protein: recombinant; tags: N-terminal GST; dsDNA, one strand shown. In short, it runs like this:
as §1

Assay [17] addresses T12, ETV3 (Homo sapiens, UniProt P41162-2 1-143).
T12 sequence: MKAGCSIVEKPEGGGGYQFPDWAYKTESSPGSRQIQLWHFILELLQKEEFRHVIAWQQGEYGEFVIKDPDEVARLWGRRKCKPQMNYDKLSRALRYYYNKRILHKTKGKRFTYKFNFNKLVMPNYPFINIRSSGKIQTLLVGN
The following applies: protein: recombinant; tags: N-terminal GST; dsDNA, one strand shown. The method, boiled down: as §1

Assay [18] deals with ETV6 (Homo sapiens, UniProt P41212 1-452). The following applies: protein: recombinant; tags: N-terminal GST; dsDNA, one strand shown. The method, boiled down: as §1
ETV6, sequence (P41212 whole entry): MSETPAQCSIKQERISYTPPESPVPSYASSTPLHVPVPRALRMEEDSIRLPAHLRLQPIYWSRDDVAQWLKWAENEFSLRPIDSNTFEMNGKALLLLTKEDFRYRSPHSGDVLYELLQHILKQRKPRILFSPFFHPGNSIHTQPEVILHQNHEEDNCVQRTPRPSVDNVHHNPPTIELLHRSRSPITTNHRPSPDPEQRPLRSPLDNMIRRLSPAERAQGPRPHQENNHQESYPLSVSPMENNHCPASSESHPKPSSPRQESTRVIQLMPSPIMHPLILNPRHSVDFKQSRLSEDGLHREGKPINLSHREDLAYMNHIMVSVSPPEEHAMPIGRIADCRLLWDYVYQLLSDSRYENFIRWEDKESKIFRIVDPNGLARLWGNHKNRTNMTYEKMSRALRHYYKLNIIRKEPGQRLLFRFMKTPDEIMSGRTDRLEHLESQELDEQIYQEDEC

ETV5, sequence (P41161 whole entry): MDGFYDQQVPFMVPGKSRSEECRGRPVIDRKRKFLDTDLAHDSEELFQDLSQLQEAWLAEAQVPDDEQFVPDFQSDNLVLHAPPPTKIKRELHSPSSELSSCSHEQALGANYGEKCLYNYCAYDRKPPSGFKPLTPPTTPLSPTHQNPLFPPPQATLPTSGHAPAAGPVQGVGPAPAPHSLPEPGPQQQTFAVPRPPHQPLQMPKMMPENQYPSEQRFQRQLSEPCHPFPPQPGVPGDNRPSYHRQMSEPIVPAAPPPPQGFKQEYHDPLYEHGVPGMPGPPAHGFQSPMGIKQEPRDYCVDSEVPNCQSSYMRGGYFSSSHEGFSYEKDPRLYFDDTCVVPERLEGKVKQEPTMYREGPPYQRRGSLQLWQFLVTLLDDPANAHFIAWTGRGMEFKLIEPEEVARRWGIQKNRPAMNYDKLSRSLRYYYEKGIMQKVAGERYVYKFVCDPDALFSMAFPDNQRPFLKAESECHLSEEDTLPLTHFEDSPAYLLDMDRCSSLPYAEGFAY
CRX, sequence (O43186 whole entry): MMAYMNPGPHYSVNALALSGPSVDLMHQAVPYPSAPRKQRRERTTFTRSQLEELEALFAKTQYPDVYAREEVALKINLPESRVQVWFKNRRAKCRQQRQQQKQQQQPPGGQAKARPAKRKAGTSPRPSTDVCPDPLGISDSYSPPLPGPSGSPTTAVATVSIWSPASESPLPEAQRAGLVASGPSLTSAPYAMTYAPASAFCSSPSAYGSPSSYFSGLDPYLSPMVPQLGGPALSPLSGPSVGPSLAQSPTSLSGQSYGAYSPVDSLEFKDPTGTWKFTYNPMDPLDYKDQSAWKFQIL
ELF4, sequence (Q99607 whole entry): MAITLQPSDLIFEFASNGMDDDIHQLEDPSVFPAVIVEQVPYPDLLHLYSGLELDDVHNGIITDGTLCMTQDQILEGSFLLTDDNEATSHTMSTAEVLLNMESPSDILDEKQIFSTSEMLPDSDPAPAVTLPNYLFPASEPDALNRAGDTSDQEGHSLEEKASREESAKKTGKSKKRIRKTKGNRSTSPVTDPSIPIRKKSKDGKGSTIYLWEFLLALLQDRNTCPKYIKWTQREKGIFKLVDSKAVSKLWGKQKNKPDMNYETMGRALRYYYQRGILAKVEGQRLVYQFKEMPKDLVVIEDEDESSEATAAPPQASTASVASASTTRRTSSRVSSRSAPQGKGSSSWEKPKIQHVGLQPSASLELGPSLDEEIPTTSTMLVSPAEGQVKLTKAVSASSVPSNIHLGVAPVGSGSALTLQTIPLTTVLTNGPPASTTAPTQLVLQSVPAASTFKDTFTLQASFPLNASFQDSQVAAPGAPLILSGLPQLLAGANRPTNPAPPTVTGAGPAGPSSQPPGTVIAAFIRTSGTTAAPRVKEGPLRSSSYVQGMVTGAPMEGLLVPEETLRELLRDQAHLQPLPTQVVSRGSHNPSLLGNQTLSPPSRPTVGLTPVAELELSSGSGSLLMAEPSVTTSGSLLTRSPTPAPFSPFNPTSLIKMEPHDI
HSF1, sequence (Q00613 whole entry): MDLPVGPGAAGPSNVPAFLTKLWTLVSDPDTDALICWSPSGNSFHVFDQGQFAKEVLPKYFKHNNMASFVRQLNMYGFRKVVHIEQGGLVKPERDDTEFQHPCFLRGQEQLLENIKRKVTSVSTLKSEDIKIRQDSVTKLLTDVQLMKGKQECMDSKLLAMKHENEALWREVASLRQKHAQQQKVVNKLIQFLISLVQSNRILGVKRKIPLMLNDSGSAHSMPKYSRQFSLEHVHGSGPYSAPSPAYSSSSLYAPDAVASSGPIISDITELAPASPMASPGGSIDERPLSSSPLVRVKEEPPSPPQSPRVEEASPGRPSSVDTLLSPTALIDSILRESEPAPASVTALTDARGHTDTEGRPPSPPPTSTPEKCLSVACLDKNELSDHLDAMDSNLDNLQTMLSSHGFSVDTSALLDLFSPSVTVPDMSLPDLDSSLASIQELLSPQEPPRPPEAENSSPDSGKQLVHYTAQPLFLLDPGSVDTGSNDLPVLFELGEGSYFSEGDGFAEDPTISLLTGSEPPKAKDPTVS
ETV1, sequence (P50549 whole entry): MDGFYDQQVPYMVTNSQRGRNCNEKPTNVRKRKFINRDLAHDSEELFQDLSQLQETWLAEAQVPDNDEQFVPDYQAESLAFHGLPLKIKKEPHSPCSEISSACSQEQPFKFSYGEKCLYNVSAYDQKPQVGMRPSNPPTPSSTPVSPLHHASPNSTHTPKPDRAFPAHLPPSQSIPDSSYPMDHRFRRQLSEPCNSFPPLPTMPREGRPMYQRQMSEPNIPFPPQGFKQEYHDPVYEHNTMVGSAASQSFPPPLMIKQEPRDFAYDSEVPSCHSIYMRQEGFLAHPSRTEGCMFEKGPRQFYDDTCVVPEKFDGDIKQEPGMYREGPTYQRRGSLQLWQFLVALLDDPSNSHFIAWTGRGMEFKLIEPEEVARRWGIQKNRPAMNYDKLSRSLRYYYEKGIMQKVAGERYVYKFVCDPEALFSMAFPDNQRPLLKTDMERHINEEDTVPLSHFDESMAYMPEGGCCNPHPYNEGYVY

As for AATGTT, the binding signal is 1.47 fold enrichment (6-mer frequency, TF over GST control) in [1]; 1.61 fold enrichment (6-mer frequency, TF over GST control) in assay [2]; 2.33 fold enrichment (6-mer frequency, TF over GST control) in [3]; 1.68 fold enrichment (6-mer frequency, TF over GST control) in assay [4]; 1.57 fold enrichment (6-mer frequency, TF over GST control) in assay [5]; 1.46 fold enrichment (6-mer frequency, TF over GST control) in [6]. Also, the binding signal in [7] is 1.43 fold enrichment (6-mer frequency, TF over GST control); in assay [8], 1.51 fold enrichment (6-mer frequency, TF over GST control); in assay [9], 1.59 fold enrichment (6-mer frequency, TF over GST control); in [10], 1.66 fold enrichment (6-mer frequency, TF over GST control); in assay [11], 1.61 fold enrichment (6-mer frequency, TF over GST control); in assay [12], 1.56 fold enrichment (6-mer frequency, TF over GST control). For the same sequence, the binding signal in assay [13] was 1.56 fold enrichment (6-mer frequency, TF over GST control); in [14] it was 1.44 fold enrichment (6-mer frequency, TF over GST control); in assay [15], 1.68 fold enrichment (6-mer frequency, TF over GST control); in [16], 1.62 fold enrichment (6-mer frequency, TF over GST control); in assay [17], 1.61 fold enrichment (6-mer frequency, TF over GST control); in [18], 1.63 fold enrichment (6-mer frequency, TF over GST control).

The values above are taken from article PMC7862700, “An all-to-all approach to the identification of sequence-specific readers for epigenetic DNA modifications on cytosine”.
